Assay outcomes from PubChem BioAssay.
IMPase cell inh = IMPase inhibition in cells. P97697. 120,000 tested, under 10 active. AID 901. CHO-M1 cells, IP1 accumulation, HTRF TR-FRET ratio. inhibition (IP1 accumulation), % at 46.1 µM; active = well fitted curve in the direction sought with a large enough effect in the signal ratio, not every such curve was filed as active; inconclusive = small, poorly fitted or top-dose-only effect, or a change in a side signal; inactive = no such curve, though single readings can be large or run the other way; the % refers to the signal ratio;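 note: cells stimulated with carbachol in lithium chloride buffer; higher means more IMPase inhibition seen as more IP1 and lower FRET ratio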
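Elevated IP1 in lysates lowers TR-FRET signal (665/620 ratio and 620 channel reported). Cells were CHO-M1, given carbachol (50 uM as added) plus 50mM LiCl, pH 7.4, 30 min, 37C; compounds titrated up to 46 uM; AC50 by Hill equation.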
IMPase Li inh = IMPase inhibition in cells with lithium potentiation | CHO-M1 cells, IP1 TR-FRET (IP-One), carbachol + lithium | Potency, µM (titrated, usually from 59.4 µM), hits mostly inhibitors | hit rate 0.35% among 210,000;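 note: IP1 builds up when IMPase is blocked and the TR-FRET signal falls; nearly all actives have a fitted effect of over 50% in size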
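CHO cells stably expressing M1 receptor (2000/well, cultured 16–30 h) treated 30 min at 37C with compound plus low lithium. Cytosolic IP1 by TR-FRET (665/620 ratio and 620 channel) after 10 min lysis; AC50 by Hill fit.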
HTT cytoprotect = protects HTT-Q103 PC12 cells, measured by ATP; PC12 HTT-Q103 induced, cytoprotection, ATP luminescence, 40 h; hit rate 0.14% among 230,000; Potency, µM (series often up to 56.4 µM), usual class: activators; note: nearly all actives have a fitted effect of over 45% in size
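ATP quantification (ATPlite) reports survival of PC12 cells in which tebufenozide, 100 nM final, switches on Htt exon 1 with 103 glutamines linked to GFP; compounds are titrated.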
PNC assembly inh = inhibitors of perinucleolar compartment assembly; PC3M PTB-GFP, PNC prevalence imaging, 16 h; stronger effect = lower value; activity change (PNC), negative = inhibition, % at 10 µM; hit rate 3.1% among 140,000;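 active = readout at or below -70, meaning at least 70% loss of cells showing the perinucleolar compartment, a nuclear body marking cancer cells; inconclusive = readout between -30 and a set limit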
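PC3M cells stably expressing PTB-GFP, 750–1000 cells/well, treated 16 h at 37 °C with compound (23 nl of library stock), in duplicate. After paraformaldehyde fixation and Hoechst stain, imaged at 20x; PNC prevalence scored by image analysis.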
NPSR antag = antagonists of human neuropeptide S receptor cAMP signaling. Potency, µM (series often up to 38.3 µM), hits mostly inhibitors. AID 1461. Q6W5P4. CHO-NPSR cells, cAMP TR-FRET, antagonist mode. hit rate 1% among 220,000; note: nearly all actives have a fitted effect of over 50% in size
Target sequence (Q6W5P4 whole entry, looked up): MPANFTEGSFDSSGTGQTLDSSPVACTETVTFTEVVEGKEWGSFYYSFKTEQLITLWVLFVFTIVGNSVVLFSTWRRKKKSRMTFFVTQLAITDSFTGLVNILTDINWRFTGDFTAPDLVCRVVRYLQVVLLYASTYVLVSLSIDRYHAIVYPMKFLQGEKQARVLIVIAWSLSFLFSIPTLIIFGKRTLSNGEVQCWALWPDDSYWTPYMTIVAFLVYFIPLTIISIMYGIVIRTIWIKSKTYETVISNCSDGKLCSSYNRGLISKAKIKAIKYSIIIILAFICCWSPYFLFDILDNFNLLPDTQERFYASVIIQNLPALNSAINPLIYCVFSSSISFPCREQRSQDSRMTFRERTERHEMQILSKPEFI
HTT aggregate = inhibitors of mutant huntingtin aggregate formation in PC12 cells; AID 1688; PC12 HttQ103-GFP aggregates, Acumen cytometry, 40 h; hit rate 1.1% among 220,000; Potency, µM (series often up to 46.1 µM), usual class: inhibitors; note: nearly all actives have a fitted effect of over 60% in size
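Read-out: GFP aggregate count by laser scanning cytometer (488 nm excitation, 500-530 nm emission, 1–25 µm objects >6 SD above background). Cells: PC12, inducible HTTex1-Q103-GFP, 100 nM tebufenozide; compounds titrated.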
Each line names hits and unclear results; the compound was inactive in the other large screens; ! = not confirmed by another sample. Shown are actives, neighbours in structure and some others; about 3.4% of the full set was active somewhere. Unless noted, calls come from the whole dose curve; as a rule, active = well fitted curve in the direction sought with a large enough effect; inconclusive = small, poorly fitted or top-dose-only effect, or another doubt; inactive = no such curve, though single readings can be large; an effect the other way counts as inactive or inconclusive.

CC(C)CC1C(C#N)=C(N)Oc2n[nH]c(-c3ccccc3)c21 (stereo not drawn)	PNC assembly inh -100, HTT aggregate inconclusive
CC1(C(=O)NC(=S)NNC(=O)c2ccncc2)CCCCC1	none
CO[C@@H]1COC(=O)[C@H](C)NC(=O)C/C=C\[C@@H](C)[C@@H](NS(=O)(=O)c2ccc(C)cc2)COC(=O)C/C=C\[C@@H]1C	none (no result: IMPase cell inh, IMPase Li inh, PNC assembly inh, NPSR antag, HTT aggregate)
O=C(Nc1ccc(OC(F)(F)F)cc1)Nc1cccnc1	none (no result: IMPase cell inh, IMPase Li inh, PNC assembly inh)
Cc1cc(C)cc(C(=O)N2CC(=O)Nc3ccccc32)c1	PNC assembly inh -80, NPSR antag inconclusive
CCN1C=C(C(=O)OC)C(c2cccc(C)c2)C(C(=O)OC)=C1	PNC assembly inh -80
C=CCn1c(=O)c2c(nc(-c3ccccc3)n2C)n(C)c1=O	none (no result: IMPase cell inh, PNC assembly inh, NPSR antag, HTT aggregate)
CCOC(=O)c1ccc(NC(=O)N2CCN(c3ccccn3)CC2)cc1	HTT aggregate 0.56µM
CC(C)CN(C(=O)COC(=O)c1ccccc1SCC(=O)NC1CCCCCC1)C1CCS(=O)(=O)C1 (stereo not drawn)	none
CCOC(=O)c1sc2nc3c(SCCC#N)cc(C(=O)c4cc(F)ccc4O)cn3c(=O)c2c1C	none (no result: IMPase cell inh)
CC1=NN(c2ccccc2)C(=O)C1c1ccccc1 (stereo not drawn)	PNC assembly inh -91 (no result: IMPase cell inh)
NC(=O)c1ccccc1N=Cc1ccccn1	PNC assembly inh inconclusive
CCC(C)C(=O)Nc1nc2c(s1)C(=O)CC(C)(C)C2 (stereo not drawn)	PNC assembly inh -119
COC(=O)C1CCN(S(C)(=O)=O)CC1	PNC assembly inh -100
N#CC1(C#N)CC(C=O)=C(N)C1(C#N)CC(=O)C12CC3CC(CC(C3)C1)C2 (stereo not drawn)	none
Cc1ccc(C)c(S(=O)(=O)NCc2cccnc2)c1	PNC assembly inh inconclusive
O=C(NNC(=S)NC(=O)C12CC3CC(CC(C3)C1)C2)c1ccncc1	HTT aggregate 3.2µM
CCOC(=O)C(=O)Nc1nnc(CCc2ccccc2)s1	PNC assembly inh -100
FC(F)(F)c1ccccc1-c1ccc2ncnc(NCCN3CCOCC3)c2c1	none (no result: IMPase cell inh, PNC assembly inh, NPSR antag, HTT aggregate)
O=C(c1ccccc1)N1CCN(Cc2c[nH]c3ccccc23)CC1	none
C/C(CCN1CCCc2nc(C)c(C)cc21)=N\O[C@@H](C)CN1CCCc2nc(C)c(C)cc21	none (no result: IMPase cell inh, IMPase Li inh, PNC assembly inh, NPSR antag, HTT aggregate)
Fc1ccc(N2N=C(c3cccs3)CC2c2ccccc2)cc1 (stereo not drawn)	IMPase Li inh 10µM (no result: IMPase cell inh, PNC assembly inh)
O=C(NCC(F)(F)F)Nc1cccnc1	PNC assembly inh -100
COc1ccc(Cl)cc1NC(=O)C1CCCO1 (stereo not drawn)	none (no result: IMPase Li inh)
COc1ccc(N2C(=O)c3ccccc3NC2c2ccc(OC)c(CSc3ccccn3)c2)cc1 (stereo not drawn)	IMPase cell inh inconclusive, IMPase Li inh inconclusive, NPSR antag 12.6µM
Cc1ccc(-n2nnnc2SCC(=O)N2c3ccccc3NC(=O)C2(C)C)cc1	PNC assembly inh -100.0
C=C1C(=O)OC2CC1C(OC(C)=O)CC(C)=CCCC(C)=CCC[C@@]2(C)O (stereo partly drawn)	none (no result: IMPase cell inh, HTT cytoprotect, PNC assembly inh, NPSR antag, HTT aggregate)
CCOC(=O)c1c(C2COc3ccccc3O2)csc1N (stereo not drawn)	PNC assembly inh inconclusive
Cc1nc([N+](=O)[O-])c(N2CCN(C)CC2)n1Cc1ccccc1	PNC assembly inh -88
N#Cc1c(-c2ccccc2)nc(SCC(=O)N2c3ccccc3Sc3ccccc32)[nH]c1=O	NPSR antag inconclusive (no result: IMPase cell inh, IMPase Li inh, PNC assembly inh)
NC(=O)c1nsc(C(=O)N(CCc2ccccc2)C(C(=O)NC2CCCC2)c2ccco2)c1N (stereo not drawn)	none
O=C(c1cc(COc2ccc3ncccc3c2)on1)N1CCC(O)CC1	none (no result: IMPase cell inh, PNC assembly inh)
Cc1ccc(NC(N)=S)cc1C	PNC assembly inh -125 (no result: IMPase cell inh)
